# Several values for one entry are separate records, joined by “and”; a condition that tells them apart may be missing. Equal entries are not always repeated. Hit rate of the full screen: of about 77,000 compounds, about 4,600 (6%) were called active. Another 1% or so got no clear call; they are omitted. The sample holds actives, similar compounds and a random draw of the others, so the mix is not that of the screen.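 Rule for the calls: active = mean inhibition above about 93%, with at least 55% of replicates each passing it (limit read from the data, passing the limit was not always enough); inconclusive = only one of those two conditions holds; inactive = neither condition holds.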
# Test: T. cruzi intracellular proliferation inhibitors, primary screen, cell-based, beta-gal Tulahuen parasites, NIH3T3 host, luminescence (AID 624255)
# Conditions: T. cruzi beta-gal in NIH3T3, GalScreen luminescence, 90 h; at 8.34 µM; active compounds read high
row,SMILES,inhibition
1,CC(C)C#Cc1ccc2c(c1)O[C@H](CN(C)Cc1ccccc1)[C@H](C)CN([C@@H](C)CO)S2(=O)=O,111% (active)
2,CCC(=O)Nc1ccc2c(c1)C(=O)N(C)[C@@H]1CC[C@H](CC(=O)NCCc3ccncc3)O[C@@H]1CO2,64.6% (inactive)
3,COc1ccc(NC(=O)Nc2ccc3c(c2)C(=O)N([C@H](C)CO)C[C@@H](C)[C@@H](CN(C)C(=O)NC(C)C)OCCCC[C@H](C)O3)cc1,38.7% (inactive)
4,C[C@@H]1CCCCO[C@H](CN(C)S(=O)(=O)c2cn(C)cn2)[C@@H](C)CN([C@@H](C)CO)C(=O)c2cc(NC(=O)CCC(F)(F)F)ccc2O1,28.2% (inactive)
5,COc1ccc(NC(=O)N2C[C@H](O)COC[C@H]3O[C@@H](CC(=O)N4CCN(C)CC4)CC[C@@H]32)cc1,7.94% (inactive)
6,COc1ccc(S(=O)(=O)Nc2ccc3c(c2)C(=O)N([C@H](C)CO)C[C@@H](C)[C@@H](CN(C)CC2CCCCC2)OCCCC[C@@H](C)O3)cc1,110% (active)
7,COCC(=O)N1C[C@H](C)[C@@H](OC)CN(C)C(=O)c2cc(NC(=O)c3ccc(OC)cc3)ccc2OC[C@H]1C,5.7% (inactive)
8,O=S(=O)(NC[C@H]1[C@@H](c2ccccc2)[C@@H](CO)N1CC1CC1)c1ccccc1,10.3% (inactive)
9,CCC(=O)Nc1ccc2c(c1)C(=O)N(C)[C@@H]1CC[C@@H](CC(=O)Nc3cccc(OC)c3)O[C@@H]1CO2,-12.2% (inactive)
10,O=C(C[C@H]1C[C@@H]2c3cc(NC(=O)c4ccc5c(c4)OCO5)ccc3O[C@@H]2[C@@H](CO)O1)NCc1cccnc1,-76.9% (inactive)
11,COc1ccc(NC(=O)N(C)C[C@H]2Oc3c(NC(=O)NC(C)C)cccc3C(=O)N([C@@H](C)CO)C[C@H]2C)cc1,39.4% (inactive)
12,CC=Cc1ccc2n(c1=O)C[C@@H]1[C@@H](CO)[C@H](C(=O)N3CCc4ccccc4C3)N(C(=O)C3CCC3)[C@H]21 (mixture of isomers),39.9% (inactive)
13,Cc1ccccc1S(=O)(=O)N[C@H]1CC[C@@H](CCn2cc(Cc3ccccc3)nn2)O[C@H]1CO,-21.8% (inactive)
14,CN1c2ccc(-c3ccc(F)cc3)cc2[C@@H]2[C@@H](CCN2C(=O)c2cccnc2)[C@H]1CO,84% (inactive)
15,C/C=C/c1ccc([C@H]2[C@@H](CO)N(C(=O)Cc3ccncc3)[C@@H]2CNC(C)=O)cc1,13.1% (inactive)
16,CC=Cc1ccc2n(c1=O)C[C@@H]1[C@@H](CO)[C@H](C(=O)N[C@@H](C)c3ccccc3)[C@H]2N1Cc1ccncc1 (mixture of isomers),25.6% (inactive)
17,Cc1ccc(S(=O)(=O)N(C)C[C@H]2OCCCC[C@H](C)Oc3ccc(NC(=O)Cc4ccccc4)cc3C(=O)N([C@@H](C)CO)C[C@@H]2C)cc1,110% (active)
18,CN1[C@@H]2c3ccc(C4=CCCCC4)c(=O)n3C[C@H]1[C@H](CO)[C@H]2C(=O)NCc1ccc(F)cc1,66.5% (inactive)
19,O=C(CN1CCOCC1)NCC[C@H]1CC[C@@H](NC(=O)Nc2ccc(Cl)cc2)[C@@H](CO)O1,46.9% (inactive)
20,C[C@@H]1CN([C@H](C)CO)S(=O)(=O)c2ccc(C#CC3CCCCC3)cc2O[C@H]1CN(C)C(=O)Cc1ccncc1,92.8% (inactive) and 91.8% (inactive)

row,SMILES,inhibition
1,CO[C@@H]1CN(C)C(=O)c2cc(NS(=O)(=O)c3cn(C)cn3)ccc2OC[C@@H](C)NC[C@H]1C,-12.5% (inactive)
2,C[C@H]1CCCCO[C@@H](CN(C)Cc2ccc3c(c2)OCO3)[C@@H](C)CN([C@@H](C)CO)C(=O)c2cc(NC(=O)Nc3ccc(F)cc3)ccc2O1,77.3% (inactive)
3,C[C@@H]1CN([C@H](C)CO)C(=O)c2cc(NS(=O)(=O)c3cccs3)ccc2O[C@@H](C)CCCCO[C@@H]1CN(C)S(=O)(=O)c1ccc(Cl)cc1,109% (active)
4,CO[C@H]1CN(C)C(=O)c2cc(NC(=O)Nc3c(C)noc3C)ccc2OC[C@@H](C)N(CCC(F)(F)F)C[C@H]1C,6.32% (inactive)
5,C[C@@H]1CCCCO[C@@H](CN(C)Cc2ccc(C(=O)O)cc2)[C@@H](C)CN([C@@H](C)CO)C(=O)c2cc(NC(=O)Nc3ccc(C(F)(F)F)cc3)ccc2O1,14.7% (inactive)
6,Cc1noc(C)c1NC(=O)Nc1ccc2c(c1)C(=O)N([C@H](C)CO)C[C@@H](C)[C@H](CN(C)S(=O)(=O)c1ccc(Cl)cc1)OCCCC[C@H](C)O2,53.3% (inactive)
7,O=C(c1cccc(F)c1)N1CCCCN2[C@@H](CO)[C@H](c3ccc(-c4cncnc4)cc3)[C@@H]2C1,83.5% (inactive)
8,C[C@H]1CCCCO[C@@H](CN(C)Cc2ccc3c(c2)OCO3)[C@@H](C)CN([C@@H](C)CO)C(=O)c2cc(NS(=O)(=O)c3ccc(F)cc3)ccc2O1,73.3% (inactive)
9,N#C[C@H]1[C@H](c2ccc(C#Cc3ccc(F)cc3)cc2)[C@@H](CO)N1C(=O)C1CCCC1,92.9% (inactive)
10,C[C@@H]1CN([C@@H](C)CO)C(=O)c2cc(NC(=O)Nc3ccc4c(c3)OCO4)ccc2O[C@@H]1CN(C)Cc1ccc(Oc2ccccc2)cc1,100% (active)
11,C[C@@H]1CN([C@@H](C)CO)C(=O)c2cc(NC(=O)C3CCCCC3)ccc2O[C@@H](C)CCCCO[C@H]1CN(C)C(=O)CCC(F)(F)F,29.9% (inactive)
12,C[C@@H]1CN([C@@H](C)CO)S(=O)(=O)c2ccc(-c3ccncc3)cc2O[C@@H]1CN(C)C(=O)Nc1ccc(F)cc1,100% (active)
13,Cc1cccc(-c2ccc([C@H]3[C@@H](CO)N4CCCCN(Cc5cncnc5)C[C@H]34)cc2)c1,104% (active)
14,Cc1noc(C)c1S(=O)(=O)Nc1ccc2c(c1)C(=O)N([C@H](C)CO)C[C@@H](C)[C@@H](CN(C)C(=O)C1CCCCC1)OCCCC[C@@H](C)O2,48.7% (inactive)
15,C[C@@H]1CN([C@H](C)CO)C(=O)c2cc(NC(=O)Cc3ccccc3)ccc2O[C@@H](C)CCCCO[C@H]1CN(C)C(=O)Cc1ccccc1,-33.3% (inactive)
16,CO[C@@H]1CN(C)C(=O)c2ccc(NC(=O)Nc3ccccc3)cc2OC[C@@H](C)N(C(=O)CN(C)C)C[C@H]1C,-44.4% (inactive)
17,C[C@@H]1CN([C@H](C)CO)C(=O)c2cc(NC(=O)c3ccccc3)ccc2O[C@@H](C)CCCCO[C@H]1CN(C)C(=O)c1ccncc1,-20.8% (inactive)
18,CC(C)NC(=O)N1[C@H](C#N)[C@H](c2ccc(C#CC3CCCCC3)cc2)[C@H]1CO,107% (active)
19,CCS(=O)(=O)Nc1ccc2c(c1)C(=O)N(C)[C@H]1CC[C@H](CC(=O)N[C@@H]3CCN(Cc4ccccc4)C3)O[C@H]1CO2,71.7% (inactive)

# — PubChem BioAssay AID624255 (Broad Institute, 2012)
